Measurements from PubChem BioAssay (NCI).
This is part of a sample that, as a whole, favours compounds with a hit. Of some 83,000 tested, about 20% had one in any assay.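 Values shown are percent growth following 48 h exposure of cells in 96-well plates to a single concentration of compound; below 10 was considered active.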 Calls of active or inactive are those of the source.

test system: NCI-H522 lung; assay: NCI-60 one-dose screen, 48 h (100 = growth as untreated, 0 = no growth, -100 = all killed); conditions: 10 µM

Q: With `COc1ccc(NC(=O)CSc2nnc(-c3ccc4nc(-c5ccc(Cl)cc5)[nH]c4c3)o2)cc1` as the compound, how does the growth read?
A: 22.6% (inactive)

Q: With `CN(CCO)c1oc(-c2ccccc2)nc1[P+](c1ccccc1)(c1ccccc1)c1ccccc1` as the compound, how does the growth read?
A: -9.01% (active)

Q: How did the growth turn out when `CN1CCc2c(sc3ncnc(N/N=C/c4ccc5ccccc5c4)c23)C1` was run?
A: 83.9% (inactive)

test system: A549/ATCC NSCLC; assay: as above; conditions: 10 µM

Q: `COc1ccc(/C=C/C(=O)c2ccc(NC(=O)CN3C(=O)NC(C)(c4ccccc4)C3=O)cc2)cc1` (stereo unspecified) was tested. Which growth did it give?
A: 85.9% (inactive)

Q: `Cc1ccc(C(C)C)cc1NC(=O)c1ccccc1O` was tested. Which growth did it give?
A: 47.8% (inactive)

Q: For `CC1(c2ccccc2)NC(=O)N(CC(=O)Nc2ccc(C(=O)/C=C/c3ccc(Br)cc3)cc2)C1=O` (stereo unspecified), which growth is on record?
A: 38.9% (inactive)

Q: With `C=C[C@@]12CN3CC[C@]1(O)[C@@](C(=O)OC)(CO2)c1[nH]c2ccccc2c1C3` as the compound, how does the growth read?
A: 87.6% (inactive)

Q: How did the growth turn out when `COc1ccc(/C=C/C(=O)c2ccc(S(=O)(=O)NCCNc3nc(Nc4ccc(F)cc4)nc(N(C)C)n3)cc2)cc1` was run?
A: 50.1% (inactive)

Q: How did the growth turn out when `O=c1oc2ccccc2cc1-c1csc(N=Nc2c(O)[nH]c3ccc(Br)cc23)n1` was run?
A: 100% (inactive)

Q: For `O=C(CSc1nnc(-c2c[nH]c3ccccc23)n1-c1ccccc1)Nc1ccc(C(=O)/C=C/c2ccccc2Cl)cc1`, which growth is on record?
A: 91.1% (inactive)

Q: `O=C(NO)c1ccc(-c2nc3ccc4[nH]ncc4c3c3c2CCCC3)cc1` was tested. Which growth did it give?
A: 6.83% (active)

Q: How did the growth turn out when `CS(=O)(=O)Nc1ccc(-c2ccc3c(c2)ncn3-c2ccc(NC(=O)Nc3ccc(Br)cc3)cc2)cc1` was run?
A: 12.1% (inactive)

Q: Which growth does the source give for `O=C(CS(=O)(=O)c1oc(-c2ccc(Cl)cc2)nc1S(=O)(=O)c1ccc(Cl)cc1)N1CCOCC1` here?
A: 83.7% (inactive)

Q: For `COc1cc(-c2nc3cc(Cl)c(Cl)cc3[nH]2)ccc1OCc1nnc(-c2ccc(Br)cc2)o1`, which growth is on record?
A: 19.5% (inactive)

Q: `COc1cccc(C(N)=Nc2ccc(OCCCCCCn3cncn3)cc2)c1` was tested. Which growth did it give?
A: 26.5% (inactive)

Q: With `COc1cc2c3c(n(CCCn4ccnc4)c(=O)c2cc1OC)-c1nc2c(cc1C3=O)OCO2` as the compound, how does the growth read?
A: 47.7% (inactive)

Q: For `Cc1ccc(/C=C/C(=O)c2ccc(NC(=O)CSc3nnc(-c4c[nH]c5ccccc45)n3-c3ccccc3)cc2)cc1`, which growth is on record?
A: 95.9% (inactive)

Q: Which growth does the source give for `O=C(CSc1nnc(-c2ccc3nc(-c4ccccc4)[nH]c3c2)o1)Nc1ccc(Br)cc1` here?
A: 66.2% (inactive)

Q: Which growth does the source give for `O=C(CNc1nc(-c2ccccc2)cs1)Nc1ccccc1` here?
A: 7.05% (active)

Q: With `O=C(/C=C/Nc1ccc(F)cc1F)c1ccc2c(c1)Nc1ccccc1S2` as the compound, how does the growth read?
A: 81% (inactive)

Q: Which growth does the source give for `COc1cc(Cn2c(C(F)(F)F)cc3c(Cl)ncnc32)ccn1` here?
A: 92.6% (inactive)

Q: Which growth does the source give for `COc1ccc(-c2cc(C(=O)N=Nc3c(O)[nH]c4ccc(F)cc34)c3ccccc3n2)cc1` here?
A: 88.3% (inactive)

Q: Which growth does the source give for `O=C(Nc1ccccc1)Nc1nc2ccccc2s1` here?
A: 89.5% (inactive)

Q: For `O=C(CSc1nnc(-c2ccc3nc(-c4ccccc4)[nH]c3c2)o1)Nc1ccc(Cl)cc1`, which growth is on record?
A: 57.1% (inactive)

Q: How did the growth turn out when `CCOc1ccc(Nc2nc3ccccc3nc2Nc2ccc(OCC)cc2)cc1` was run?
A: 41.3% (inactive)

Q: For `CNC(=O)c1cc(-c2ccc(NC(=O)Nc3ccc(C)cc3)cc2)nc2cccnc12`, which growth is on record?
A: 98.1% (inactive)

Q: `NC(=Nc1ccc(OCCCCCCCCn2ccnn2)cc1)c1ccccc1` was tested. Which growth did it give?
A: 24.4% (inactive)

Q: For `Cc1ccc(C(=O)Nc2ccc(-n3c(C)nc4c(cnn4-c4ccccc4)c3=O)cc2)cc1`, which growth is on record?
A: 65.8% (inactive)

Q: Which growth does the source give for `COc1ccc(-c2cc(-c3cc(C(=O)c4ccccc4)n4ccc(C)cc34)nc(N)c2C#N)cc1` here?
A: 79.9% (inactive)

Q: `C[C@H]1[C@H](C)CC[C@]2(COC(=O)CCC(=O)NCC#CCN3CCNCC3)CC[C@]3(C)C(=CC[C@@H]4[C@@]5(C)CCCNC(C)(C)[C@@H]5CC[C@]43C)[C@H]12` was tested. Which growth did it give?
A: 51.6% (inactive)

Q: Which growth does the source give for `O=c1[nH]c2ccc(Cl)cc2cc1CSc1ccc(Nc2nccc(-c3ccc(Cl)cc3)n2)cc1` here?
A: -41.8% (active)

Q: With `COc1ccc(-c2cc(C(=O)N=Nc3c(O)[nH]c4ccccc34)c3ccccc3n2)cc1` as the compound, how does the growth read?
A: -37.4% (active)

Q: For `COc1ccc(-c2nc(S(=O)(=O)c3ccc(C)cc3)c(S(=O)(=O)CC(=O)N(C)Cc3ccccc3)o2)cc1`, which growth is on record?
A: 84.9% (inactive)

Q: Which growth does the source give for `COc1ccc(C(C)=C(c2ccc(OCCCN(C)C)cc2)c2ccc(OCCCN(C)C)cc2)cc1` here?
A: -92.5% (active)

Q: With `COc1cc2c3c(n(CCCNCCO)c(=O)c2cc1OC)-c1nc2c(cc1C3=O)OCO2` as the compound, how does the growth read?
A: 35.6% (inactive)

Q: With `c1ccc(C(=C(c2ccc(OCCN3CCCCC3)cc2)c2ccc(OCCN3CCCCC3)cc2)C2CCCC2)cc1` as the compound, how does the growth read?
A: -17.9% (active)

Q: `O=C(CSc1nnc(-c2c[nH]c3ccccc23)n1-c1ccccc1)Nc1ccc(C(=O)/C=C/c2ccc(Cl)cc2)cc1` was tested. Which growth did it give?
A: 79.3% (inactive)

Q: Which growth does the source give for `COc1cnc2c(c1)C(=O)c1c-2n(CCCNC(C)C)c(=O)c2cc(OC)c(OC)cc12` here?
A: 46.6% (inactive)

Q: Which growth does the source give for `COc1ccc(NC(=O)CSc2nnc(-c3ccc4nc(-c5ccc(Cl)cc5)[nH]c4c3)o2)cc1` here?
A: 66% (inactive)

Q: For `CN(CCO)c1oc(-c2ccccc2)nc1[P+](c1ccccc1)(c1ccccc1)c1ccccc1`, which growth is on record?
A: 22.3% (inactive)

Q: For `CN1CCc2c(sc3ncnc(N/N=C/c4ccc5ccccc5c4)c23)C1`, which growth is on record?
A: 42.7% (inactive)
